Screens deposited in PubChem BioAssay by National Center for Advancing Translational Sciences (NCATS).
BAZ2B inh – BAZ2B (human) inhibition; AlphaScreen BAZ2B-H3K14Ac peptide displacement; Potency, µM (highest dose often 114 µM), actives largely listed as inhibitors; 4.4% of 360,000 active; note: nearly all actives have a fitted effect of over 60% in size
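BAZ2B (50 nM) with biotin-H3(5-23)K14Ac peptide (50 nM) in PBS pH 7.4, 0.01% Tween-20, preformed 30 min, then compound 30 min at room temperature; top concentration 110uM. AlphaScreen streptavidin donor/nickel chelate acceptor beads (10 ug/mL final), 20 min dark, signal read.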
Sfp PPTase inh – inhibitors of Bacillus subtilis Sfp phosphopantetheinyl transferase | Q9F4F7 | Biochemical Sfp PPTase activity, qHTS | 3.5% of 310,000 active | Potency, µM, usual class: inhibitors;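 note: the enzyme is Sfp with the accession as filed and its product quenches rhodamine fluorescence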
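Fluorescence-quenching assay: 15 nM Sfp-PPTase preincubated 15 min at room temperature with compound, then 5 uM rhodamine-CoA and 12.5 uM BHQ-2-labelled YbbR peptide added. Fluorescence (ex 525/em 598 nm) read at start and after 30 min; difference gives rate.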
G9a block – blocks human histone lysine methyltransferase G9a. G9a H3K9 monomethylation, AlphaScreen, 2 h. AID 504332. Potency, µM (series often up to 102 µM), most hits filed as inhibitors. 8.8% of 350,000 active; note: nearly all actives have a fitted effect of over 75% in size
Target sequence (Q96KQ7 913-1193 limits assumed): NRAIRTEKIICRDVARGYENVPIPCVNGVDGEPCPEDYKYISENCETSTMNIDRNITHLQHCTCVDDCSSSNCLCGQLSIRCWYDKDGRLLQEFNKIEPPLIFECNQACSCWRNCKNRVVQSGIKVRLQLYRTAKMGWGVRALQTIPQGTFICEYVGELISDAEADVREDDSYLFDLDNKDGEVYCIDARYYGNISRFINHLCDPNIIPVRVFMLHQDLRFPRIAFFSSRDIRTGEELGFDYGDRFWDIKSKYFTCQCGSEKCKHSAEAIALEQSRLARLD
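G9a (20 nM) was preincubated 15 min with compound, then reacted 2 h at room temperature with 500 nM biotin-H3K9 peptide and 20 µM SAM. Monomethyl-H3K9 detected by AlphaScreen using anti-H3K9me1 antibody.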
JMJD2A Tudor – inhibitors of human JMJD2A Tudor domain. AlphaScreen JMJD2A-Tudor / H3K4me3 peptide binding. Potency, µM (highest dose often 114 µM), hits mostly inhibitors. 4.4% of 390,000 active; note: nearly all actives have a fitted effect of over 50% in size
L3MBTL1 block – inhibitors of human L3MBTL1. AlphaScreen L3MBTL1–H3K9me1 peptide binding. Potency, µM (highest dose often 57.1 µM), hits mostly inhibitors. 0.66% of 230,000 active; note: nearly all actives have a fitted effect of over 60% in size
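AlphaScreen proximity signal between nickel-chelate acceptor and streptavidin donor beads (final 10 ug/mL) reports binding of 50 nM L3MBTL1 to 75 nM biotin-H3 K9me1 peptide; complex incubated with compounds 30 min at room temperature; cefsulodin titration as control.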
HP1b chromo inh – inhibitors of HP1-beta chromodomain binding to methylated histone tails; P83916; AlphaScreen HP1-beta / biotin-H3K9me3 peptide binding; Potency, µM (doses to about 114 µM), most hits filed as inhibitors; 0.56% of 390,000 active; AID 540317; note: nearly all actives have a fitted effect of over 70% in size
Target sequence (P83916 whole entry, looked up): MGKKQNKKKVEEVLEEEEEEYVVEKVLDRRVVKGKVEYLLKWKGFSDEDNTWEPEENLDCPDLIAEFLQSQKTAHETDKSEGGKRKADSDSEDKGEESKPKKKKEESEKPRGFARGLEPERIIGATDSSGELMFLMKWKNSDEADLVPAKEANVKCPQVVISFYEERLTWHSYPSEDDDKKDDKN
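Compound inhibition of the preformed complex between 50 nM HP1-beta and 50 nM biotinylated H3K9me3 peptide was read by AlphaScreen. Buffer was PBS pH 7.4 with 0.01% Tween-20. Incubations ran 30 min at room temperature, with 10 ug/mL donor/acceptor beads.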
Hits are given with their value; - = inactive; ? = inconclusive; . = no result given; [ ] = remark or other dose. Most compounds without a hit are left out; they make up all but 12% or so of the library. Calls come from the whole dose curve; as a rule, active = well fitted curve in the direction sought with a large enough effect; inconclusive = small, poorly fitted or top-dose-only effect, or another doubt; inactive = no such curve, though single readings can be large; an effect the other way counts as inactive or inconclusive.

SMILES	BAZ2B inh	Sfp PPTase inh	G9a block	JMJD2A Tudor	L3MBTL1 block	HP1b chromo inh
Cc1ccc(S(=O)(=O)CCC(=O)N(CCN2CCOCC2)c2nc3ccccc3s2)cc1	-	.	-[0.501 µM]	-	-	-
CCC(C)NC(=O)c1cnn(-c2cccc(F)c2)c1-n1cccc1 (stereo unspecified)	-	.	-	-	.	-
COCCNC(=S)N1CCN(Cc2ccc3c(c2)OCO3)CC1	-	-	-	-	-	-
S=c1[nH]nc(COc2ccccc2)n1/N=C/c1ccccn1	-	-	?	4µM	-	-
Cc1ccc(-n2cc(CN(C)Cc3ncc[nH]3)c(-c3cccc(C)c3)n2)cc1	50µM	56µM	?	32µM	?	-
CCC(CC)NCc1ccc2c(c1)c1ccccc1n2CC	44.7µM	50.1µM	-[12.7 µM]	20µM	-	?
CCCCn1c(N)c(N(CC(C)C)C(=O)C(C)SCc2nc3sc(C)c(C)c3c(=O)[nH]2)c(=O)[nH]c1=O (stereo unspecified)	-	.	35.5µM	-	-	-
Cn1c(CNc2ccccc2O)nc2ccccc21	?	45µM	3.5µM	?	-	-
COc1cc2c(cc1OC)C(c1ccc(-c3ccc(Cl)cc3Cl)o1)=NCC2	?	28µM	?	-	-	-
Cn1c(CC(=O)Nc2ccccc2)n[nH]c1=S	-	-	-	5µM	-	-
CC1CCN(C(=O)c2nc[nH]c2C(=O)N2CCC(C)CC2)CC1	-	.	-[2.33 µM]	-	-	-
CCOc1ccccc1N1CCN(CC(=O)Nc2nnc(CC)s2)CC1	-	-	-	-	-	-
CCCCN(C(=O)c1ccc2c(c1)OCO2)c1ccccc1	-	-	50µM	-	-	-
O=C(CSc1ccc(-c2ccco2)nn1)N1CCCCC1	?	?	22µM	-	.	-
Fc1ccc(-c2[nH]ncc2CN2CCN(c3ccc(F)cc3)CC2)cc1	-	-	?	-	-	-
CCCOc1ccc(NC(=O)C(=O)NCCCN2CCOCC2)cc1	-	.	-	-	.	-
O=C(/C=C/Nc1ccc(Cc2ccc(N/C=C/C(=O)C(F)(F)F)cc2)cc1)C(F)(F)F	-	-	-	-	-	-
C/C(=C\C1CCCCC1)C(NC(=O)c1cccnc1)c1ccc(-c2ccccc2)cc1 (stereo unspecified)	.	-	.	.	.	.
c1csc(-c2nc3ccccn3c2NC2CCCCC2)c1	?	-	?	-	-	-
COc1ccc(CN(C)C(=O)COC(=O)c2ccc(-c3ccccc3)cc2)c(OC)c1OC	-	.	?	-	-	-
COc1ccc(Nc2nc(-c3c[nH]c4ccccc34)cs2)cc1	45µM	-	?	-	-	-
CCc1nnc(NS(=O)(=O)c2ccc(NC(=S)Nc3ccc(F)cc3)cc2)s1	-	-	-	-	-	-
Cc1cccc(N2CC(C(=O)Nc3nnc(SCc4ccccn4)s3)CC2=O)c1 (stereo unspecified)	?	?	10µM	-	.	-
C=CCOc1cccc(C2/C(=C(\O)c3ccc4c(c3)OCCO4)C(=O)C(=O)N2CCN2CCOCC2)c1 (stereo unspecified)	?	-	40µM	-	.	-
COc1ccc(S(=O)(=O)Cc2ccc(C(=O)N3CCN(Cc4ccccc4)CC3)o2)cc1	-	-	35µM	-	-	-
SMILES	BAZ2B inh	Sfp PPTase inh	G9a block	JMJD2A Tudor	L3MBTL1 block	HP1b chromo inh
NC(=O)c1c(NC(=O)C2c3ccccc3Oc3ccccc32)sc2c1CCCCC2	?	35µM	-	?	?	-
CC(=O)C1=C(O)C(=O)N(Cc2ccccc2)C1c1cccs1 (stereo unspecified)	?	-	45µM	-	-	-
CN(C(=O)CSc1nnc(C2CC2)n1C1CC1)C1(C#N)CCCCC1	-	.	-[2.33 µM]	-	-	-
O=C(O)CC1Sc2nnc(COc3ccc(Cl)cc3)n2N=C1c1ccccc1 (stereo unspecified)	-	-	25µM	-	.	-
CCOC(=O)c1ccc(N2C(=O)c3n[nH]c(-c4ccco4)c3C2c2ccc([N+](=O)[O-])cc2)cc1 (stereo unspecified)	40µM	-	?	?	-	-
CCNC(=S)N(Cc1ccco1)Cc1cc2cc(OCC)ccc2[nH]c1=O	?	10µM	45µM	-	-	-
COc1ccc(OC)c(N(CC(=O)NCc2ccccc2)S(=O)(=O)c2ccc(OC)c(OC)c2)c1	-	50µM	.	-	.	-
O=C(c1ccc2nc(-c3ccco3)c(-c3ccco3)nc2c1)N1CCN(c2ncccn2)CC1	?	14µM	35µM	89µM	-	-
CCN(C(=O)COC(=O)C1COc2ccccc2O1)c1c(N)n(Cc2ccccc2)c(=O)[nH]c1=O (stereo unspecified)	.	.	.	-	.	-
NC(=O)c1ccc(SCC(=O)OCC(=O)N2CCCCC2)c([N+](=O)[O-])c1	-	.	50µM	-	-	-
CCN(CC(=O)Nc1ccc(NC(C)=O)cc1)C(=O)C1COc2ccccc2O1 (stereo unspecified)	-	-	-[12.7 µM]	-	.	-
CCN1CCN(C2=C(NS(=O)(=O)c3ccc(NC(C)=O)cc3)C(=O)c3ccccc3C2=O)CC1	?	-	?	-	.	-
Cc1noc(NS(=O)(=O)c2ccc(NC(=O)CCN3C(=O)c4ccccc4C3=O)cc2)c1C	-	-	-	-	-	-
CC1=NN(c2ccc(C(=O)O)cc2)C(=O)/C1=C/c1ccc(-c2ccccc2F)o1	?	-	7.94µM	.	.	.
O=C1CCc2cc(S(=O)(=O)Nc3ccc(Cl)c(Cl)c3)ccc2N1	.	.	.	-	.	.
C/C(=N\Nc1nnc(-c2ccccc2)c(-c2ccccc2)n1)c1cccc([N+](=O)[O-])c1	-	50.1µM	-	-	-	-
CCCCOc1ccc(C(C)NC(=O)c2cccc(Nc3nc4ccccc4n4nnnc34)c2)cc1 (stereo unspecified)	-	.	-	-	.	-
CC(CNCCCn1cnc2c(OCc3ccccc3)ncnc21)c1ccccc1 (stereo unspecified)	.	.	.	-	.	-
CCN(CC)C(=O)c1sc2c(c1C)c(=O)n(-c1ccc(C)c(C)c1)c(=O)n2Cc1cc(=O)n2ccccc2n1	-	.	-	-	.	-
Cc1ccc(N(CC(=O)NC2CC2)S(=O)(=O)c2ccccc2)c(C)c1	-	-	.	-	.	-
CC(=O)Nc1ccc(N2C(=O)c3cccc4c(O)ccc(c34)C2=O)cc1	50µM	-	?	?	.	-
CN(C(=O)c1ccc(NC(=O)Cc2ccc(NC(=O)C3CCCN(C(=O)C4CC4)C3)cc2)cc1)C1CC1 (stereo unspecified)	-	.	-[0.501 µM]	-	-	-
O=C(CN1CCOCC1)Nc1ccc(Cl)c(Cl)c1	-	-	8.91µM	28.2µM	-	?
Cc1ccc(N2CC(C(=O)Nc3c4c(nn3C(C)(C)C)CS(=O)(=O)C4)CC2=O)cc1 (stereo unspecified)	-	-	?	-	.	-
O=C1C(Cl)=C(NC(=O)c2ccccc2)C(=O)C(Cl)=C1NC(=O)c1ccccc1	?	0.89µM	1.3µM	0.71µM	.	3.5µM
SMILES	BAZ2B inh	Sfp PPTase inh	G9a block	JMJD2A Tudor	L3MBTL1 block	HP1b chromo inh
O=C(NC(=S)N1CCc2ccccc21)c1ccccc1Cl	-	-	-	-	.	-
c1ccc(CNc2ccc3ccccc3n2)nc1	-	-	-	8.91µM	-	-
Cc1c(NS(=O)(=O)c2cccc(C(=O)O)c2)c(=O)n(-c2ccccc2)n1C	-	-	-	-	.	-
Cc1cc(=O)[nH]c(N/N=C/c2ccc(C)o2)n1	-	?	?	56.2µM	-	-
c1ccc2cc(OCCOCCOc3ccc4ccccc4c3)ccc2c1	-	-	-	-	-	-
CC1=NN(c2ccccc2)C(=O)/C1=C/c1cc2cc(C)ccc2nc1N1CCCCC1	8.9µM	-	-[0.0925 µM]	.	-	.
COc1ccc(C(OCCN2CCC[C@H](C(=O)O)C2)(c2ccc(OC)cc2)c2ccc(OC)cc2)cc1	.	-	.	.	.	.
